A selection follows.
TNAP pNPP inh: human TNAP enzyme inhibitors, primary screen, biochemical, colorimetric, p-nitrophenol readout. Alkaline phosphatase, tissue-nonspecific isozyme (Homo sapiens), P05186. purified TNAP, pNPP hydrolysis, absorbance 405 nm. inhibition, % at 20 µM. 21,000 tested, under 10 active. AID 615, 2007
Target sequence (P05186 whole entry, looked up): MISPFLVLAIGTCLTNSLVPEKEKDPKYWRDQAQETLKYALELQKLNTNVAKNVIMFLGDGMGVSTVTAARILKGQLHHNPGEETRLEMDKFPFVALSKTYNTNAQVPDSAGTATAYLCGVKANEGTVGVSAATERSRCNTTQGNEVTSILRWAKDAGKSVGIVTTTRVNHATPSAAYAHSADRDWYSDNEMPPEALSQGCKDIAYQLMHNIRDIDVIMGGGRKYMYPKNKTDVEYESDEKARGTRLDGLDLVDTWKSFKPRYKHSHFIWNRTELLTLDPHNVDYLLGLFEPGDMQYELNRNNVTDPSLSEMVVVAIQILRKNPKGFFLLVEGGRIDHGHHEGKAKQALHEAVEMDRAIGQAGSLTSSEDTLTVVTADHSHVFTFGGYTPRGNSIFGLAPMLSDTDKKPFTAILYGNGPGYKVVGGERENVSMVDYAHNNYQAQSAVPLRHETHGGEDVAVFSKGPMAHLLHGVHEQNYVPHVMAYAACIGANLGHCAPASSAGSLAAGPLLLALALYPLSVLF
TNAP Pi inh: human TNAP enzyme inhibitors, primary screen, biochemical, colorimetric, phosphate release readout. 21,000 tested, under 10 active. Alkaline phosphatase, tissue-nonspecific isozyme (Homo sapiens), P05186. purified TNAP, pNPP, malachite green phosphate absorbance. inhibition, % at 20 µM
Large screens that a line does not name were inactive.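 How the source made its calls: active means inhibition above 50% at the 20 µM single-dose screen; inactive means the rest.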

COc1ccc(S(=O)(=O)N2CCCCC2)cc1C(C)C	none
CSc1ccccc1NC(=O)COc1ccc(S(=O)(=O)N2CCCC2)cc1	none
O=C(CN1C(=O)c2ccccc2S1(=O)=O)N1CCc2ccccc2C1	none
CC(=O)c1cccc(-n2nnnc2SCC(=O)Nc2cccc(NC(=O)c3ccco3)c2)c1	none
Cc1c(NC(=O)Cn2cnc3c(=O)n(C)c(=O)n(C)c32)cccc1-c1nc2ccccc2o1	none
CCCn1c(SCc2cc(=O)oc3ccc4ccccc4c23)n[nH]c1=O	none
Cc1ccc(Cn2cccc(NC(=O)c3ccco3)c2=O)cc1	none
CCN(CC(=O)Nc1c(C(=O)OC)[nH]c2ccc(C)cc12)c1ccc2c(c1)OCO2	none
CC12CCC(c3c(C(=O)Nc4nccs4)nn(-c4ccccc4)c31)C2(C)C (stereo not given)	none
O=S(=O)(c1ccccc1F)N(Cc1ccco1)Cc1nnc(-c2ccccc2Br)o1	none
COc1ccc(S(=O)(=O)N(CCCN2CCCC2=O)Cc2cc3cc(C)c(C)cc3[nH]c2=O)cc1	none
COc1ccc(OC)c(S(=O)(=O)N2c3cc(F)ccc3CCC2C)c1 (stereo not given)	none
CC1(C)SC2[C@H](NC(=O)C(NC(=O)N3CCNC3=O)c3ccccc3)C(=O)N2C1C(=O)O (stereo not given in full)	none
O=C(OCc1cc(Cl)ccc1OC(F)F)c1cc(S(=O)(=O)O)ccc1O	none
